# For some assays here: Measured potencies and affinities stand elsewhere.
# Tests used:
# Set-up in all cases: scale not given: direction of the effect not stated beside the values
# [1] = target: Protein translocase subunit SecA (Escherichia coli (strain K12)) (UniProt P10408); test: Assay to Identify E. coli SecA ATPase Inhibitors; assay type: functional; conditions: 30 µM
# [2] = target: T1, Ubiquitin-activating enzyme e1, putative (Leishmania donovani (strain BPK282A1)) (UniProt E9BSI1); test: Leishmania donovani Ubiquitin Activating Enzyme (LdE1); assay type: functional; conditions: 30 µM
# T1 sequence (whole entry): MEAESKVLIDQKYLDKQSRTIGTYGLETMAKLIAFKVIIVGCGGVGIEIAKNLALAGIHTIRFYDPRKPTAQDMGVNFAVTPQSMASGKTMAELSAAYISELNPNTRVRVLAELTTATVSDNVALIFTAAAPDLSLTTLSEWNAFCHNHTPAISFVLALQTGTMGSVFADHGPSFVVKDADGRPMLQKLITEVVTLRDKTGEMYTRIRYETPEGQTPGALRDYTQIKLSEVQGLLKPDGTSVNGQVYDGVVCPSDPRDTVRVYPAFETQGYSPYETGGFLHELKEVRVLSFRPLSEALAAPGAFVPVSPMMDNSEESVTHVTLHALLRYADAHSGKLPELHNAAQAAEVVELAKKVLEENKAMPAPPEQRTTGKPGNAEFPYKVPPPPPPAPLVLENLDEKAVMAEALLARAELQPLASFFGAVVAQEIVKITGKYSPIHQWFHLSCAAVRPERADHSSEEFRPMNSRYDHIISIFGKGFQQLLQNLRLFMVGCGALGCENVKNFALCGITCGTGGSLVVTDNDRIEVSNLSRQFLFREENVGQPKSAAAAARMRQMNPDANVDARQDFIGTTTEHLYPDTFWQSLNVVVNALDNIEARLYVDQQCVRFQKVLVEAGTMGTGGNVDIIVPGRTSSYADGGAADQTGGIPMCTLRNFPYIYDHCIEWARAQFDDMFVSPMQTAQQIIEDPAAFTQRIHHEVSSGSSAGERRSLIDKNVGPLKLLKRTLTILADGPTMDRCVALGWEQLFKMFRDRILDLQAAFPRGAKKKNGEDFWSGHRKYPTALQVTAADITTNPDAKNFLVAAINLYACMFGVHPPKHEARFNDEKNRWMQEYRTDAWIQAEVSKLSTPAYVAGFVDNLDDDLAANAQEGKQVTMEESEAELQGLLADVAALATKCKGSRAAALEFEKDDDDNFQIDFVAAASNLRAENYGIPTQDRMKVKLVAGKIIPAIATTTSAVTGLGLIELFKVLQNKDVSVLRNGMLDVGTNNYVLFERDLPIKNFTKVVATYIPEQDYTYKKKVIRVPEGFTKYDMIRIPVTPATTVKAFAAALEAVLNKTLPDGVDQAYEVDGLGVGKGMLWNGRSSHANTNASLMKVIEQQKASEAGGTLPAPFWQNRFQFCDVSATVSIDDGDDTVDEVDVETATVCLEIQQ
# [3] = target: Sialic acid-binding Ig-like lectin 9 (Homo sapiens) (UniProt Q9Y336); test: Hs-Siglec9 ALPHAscreen SOP 20170721; conditions: 10 µM
# Sialic acid-binding Ig-like lectin 9 (Homo sapiens), sequence (Q9Y336 whole entry): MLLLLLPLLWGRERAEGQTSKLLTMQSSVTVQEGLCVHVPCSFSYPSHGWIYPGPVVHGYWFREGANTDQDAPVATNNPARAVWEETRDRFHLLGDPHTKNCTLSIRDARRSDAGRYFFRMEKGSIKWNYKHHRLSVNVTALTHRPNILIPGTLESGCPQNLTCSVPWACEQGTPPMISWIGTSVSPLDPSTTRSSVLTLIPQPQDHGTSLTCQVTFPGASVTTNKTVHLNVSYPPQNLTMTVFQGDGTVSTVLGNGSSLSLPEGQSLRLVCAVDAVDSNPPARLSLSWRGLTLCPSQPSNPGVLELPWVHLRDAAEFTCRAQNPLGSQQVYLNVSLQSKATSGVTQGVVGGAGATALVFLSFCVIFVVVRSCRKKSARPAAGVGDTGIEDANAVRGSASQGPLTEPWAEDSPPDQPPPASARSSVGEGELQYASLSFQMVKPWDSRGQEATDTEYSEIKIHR
# Trypanosoma cruzi = test: Trypanosoma cruzi phosphomannomutase and mannose-1-phosphate guanylyltransferase assay; assay type: functional; conditions: 10 µM
# [4] = target: T2, Arginase-2, mitochondrial (Homo sapiens) (UniProt P78540); test: in vitro enzyme assay to detect the production of urea directly proportional to the activity of Arginase II; assay type: functional; conditions: 33.3 µM; note: in the data most compounds retested in dose-response had high values
# T2 sequence (whole entry): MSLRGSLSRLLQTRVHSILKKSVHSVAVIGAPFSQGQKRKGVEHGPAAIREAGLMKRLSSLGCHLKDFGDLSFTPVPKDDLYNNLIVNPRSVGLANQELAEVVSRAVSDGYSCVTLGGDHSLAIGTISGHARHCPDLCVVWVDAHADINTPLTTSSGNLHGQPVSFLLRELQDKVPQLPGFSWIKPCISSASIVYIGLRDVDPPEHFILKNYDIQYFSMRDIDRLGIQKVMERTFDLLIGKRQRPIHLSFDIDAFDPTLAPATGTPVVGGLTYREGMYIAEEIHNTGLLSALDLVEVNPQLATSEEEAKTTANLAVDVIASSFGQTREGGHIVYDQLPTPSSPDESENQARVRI
# [5] = target: T3, Proteasome subunit beta (Trypanosoma cruzi) (UniProt O96673); test: Trypanosoma cruzi proteasome chymotrypsin-like activity (TcProtChymo) assay.; note: in the data most compounds retested in dose-response had high values; assay type: functional; conditions: 9.37 µM
# T3 sequence (whole entry): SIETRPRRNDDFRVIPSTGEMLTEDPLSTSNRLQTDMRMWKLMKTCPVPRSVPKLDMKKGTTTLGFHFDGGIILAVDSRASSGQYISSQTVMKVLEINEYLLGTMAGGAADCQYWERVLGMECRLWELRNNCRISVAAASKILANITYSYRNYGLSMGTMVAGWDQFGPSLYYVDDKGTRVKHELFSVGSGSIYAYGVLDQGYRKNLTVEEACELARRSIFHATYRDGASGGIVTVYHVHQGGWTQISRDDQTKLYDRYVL
# Homo sapiens = species on record: Homo sapiens; test: To identify inhibition of the IFN signalling (Jak-Stat) pathway via expression of an eGFP reporter gene under the control of an IFN-stimulated response element (ISRE) containing MxA promoter.; assay type: functional; conditions: 30 µM
# [6] = target: T4, Tyrosyl-tRNA synthetase, putative (Trypanosoma cruzi (strain CL Brener)) (UniProt Q4DSP6); test: Trypanosoma cruzi tyrosyl tRNA synthetase (TcYRS) _High Tyrosine SOP; assay type: functional; conditions: 30 µM; note: in the data most compounds retested in dose-response had high values
# T4 sequence (whole entry): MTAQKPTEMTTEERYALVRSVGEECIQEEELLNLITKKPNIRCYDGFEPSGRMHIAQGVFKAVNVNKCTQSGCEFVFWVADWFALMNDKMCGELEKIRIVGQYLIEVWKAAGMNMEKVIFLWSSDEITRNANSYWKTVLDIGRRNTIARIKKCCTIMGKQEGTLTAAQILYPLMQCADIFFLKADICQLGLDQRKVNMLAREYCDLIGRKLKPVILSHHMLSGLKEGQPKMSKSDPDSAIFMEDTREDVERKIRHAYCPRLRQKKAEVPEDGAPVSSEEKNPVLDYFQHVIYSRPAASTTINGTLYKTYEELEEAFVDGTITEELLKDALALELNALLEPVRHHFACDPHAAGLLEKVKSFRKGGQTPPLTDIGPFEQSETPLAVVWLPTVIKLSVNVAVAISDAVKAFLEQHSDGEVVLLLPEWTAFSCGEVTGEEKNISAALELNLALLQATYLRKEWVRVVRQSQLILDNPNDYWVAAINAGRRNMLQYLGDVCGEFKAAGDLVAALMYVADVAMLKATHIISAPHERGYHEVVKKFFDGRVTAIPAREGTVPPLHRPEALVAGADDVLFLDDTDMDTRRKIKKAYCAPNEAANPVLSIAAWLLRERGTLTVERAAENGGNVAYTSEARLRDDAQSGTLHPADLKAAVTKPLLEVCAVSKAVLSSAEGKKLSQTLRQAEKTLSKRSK
# [7] = target: T4, Tyrosyl-tRNA synthetase, putative (Trypanosoma cruzi (strain CL Brener)); test: Trypanosoma cruzi tyrosyl tRNA synthetase (TcYRS) SOP; assay type: functional; conditions: 30 µM
# [8] = target: Chromo domain-containing protein 1 (Saccharomyces cerevisiae (strain ATCC 204508 / S288c) (Baker's yeast)) (UniProt P32657); test: ScCHD-1 Enzyme Inhibition Assay; assay type: functional; conditions: 30 µM; note: in the data most compounds retested in dose-response had high values
# Chromo domain-containing protein 1 (Saccharomyces cerevisiae (strain ATCC 204508 / S288c) (Baker's yeast)), sequence (P32657 whole entry, the tested form may be a part): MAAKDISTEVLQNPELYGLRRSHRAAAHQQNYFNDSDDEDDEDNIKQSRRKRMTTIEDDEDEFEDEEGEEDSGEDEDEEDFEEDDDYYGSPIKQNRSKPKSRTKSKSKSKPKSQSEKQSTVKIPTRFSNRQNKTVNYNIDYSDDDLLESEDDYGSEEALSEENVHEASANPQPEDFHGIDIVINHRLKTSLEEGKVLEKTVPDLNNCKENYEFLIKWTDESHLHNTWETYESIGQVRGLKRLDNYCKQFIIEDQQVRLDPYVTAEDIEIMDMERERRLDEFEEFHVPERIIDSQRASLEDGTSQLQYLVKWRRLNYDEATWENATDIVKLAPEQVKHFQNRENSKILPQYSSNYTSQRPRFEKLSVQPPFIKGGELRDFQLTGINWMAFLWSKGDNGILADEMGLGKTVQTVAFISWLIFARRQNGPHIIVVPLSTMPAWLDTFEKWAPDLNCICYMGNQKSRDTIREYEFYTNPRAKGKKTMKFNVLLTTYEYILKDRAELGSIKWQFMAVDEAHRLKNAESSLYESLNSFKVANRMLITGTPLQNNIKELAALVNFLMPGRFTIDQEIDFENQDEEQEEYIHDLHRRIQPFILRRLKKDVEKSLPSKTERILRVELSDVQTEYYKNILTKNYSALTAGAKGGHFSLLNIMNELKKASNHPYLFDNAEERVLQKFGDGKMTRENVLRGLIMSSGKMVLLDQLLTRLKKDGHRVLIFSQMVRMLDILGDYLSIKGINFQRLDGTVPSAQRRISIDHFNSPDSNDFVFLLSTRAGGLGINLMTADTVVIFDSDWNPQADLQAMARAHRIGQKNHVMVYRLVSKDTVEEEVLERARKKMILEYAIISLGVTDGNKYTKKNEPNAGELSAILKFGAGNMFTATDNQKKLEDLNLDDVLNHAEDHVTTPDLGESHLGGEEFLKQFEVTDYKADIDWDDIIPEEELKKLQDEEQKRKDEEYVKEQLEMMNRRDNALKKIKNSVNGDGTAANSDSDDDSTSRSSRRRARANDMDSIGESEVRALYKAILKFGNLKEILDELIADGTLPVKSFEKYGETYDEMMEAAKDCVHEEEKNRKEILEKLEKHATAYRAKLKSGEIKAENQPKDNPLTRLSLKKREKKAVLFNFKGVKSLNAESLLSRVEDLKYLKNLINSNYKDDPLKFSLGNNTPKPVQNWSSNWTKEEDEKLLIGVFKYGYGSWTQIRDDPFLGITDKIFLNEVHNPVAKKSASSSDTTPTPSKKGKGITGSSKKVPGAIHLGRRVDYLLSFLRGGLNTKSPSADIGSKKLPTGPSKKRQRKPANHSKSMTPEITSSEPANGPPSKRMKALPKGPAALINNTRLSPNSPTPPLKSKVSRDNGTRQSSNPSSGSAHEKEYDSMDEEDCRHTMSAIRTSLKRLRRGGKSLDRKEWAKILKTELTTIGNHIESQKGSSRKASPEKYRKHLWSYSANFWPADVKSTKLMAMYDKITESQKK
# Protein translocase subunit SecA (Escherichia coli (strain K12)), sequence (P10408 whole entry): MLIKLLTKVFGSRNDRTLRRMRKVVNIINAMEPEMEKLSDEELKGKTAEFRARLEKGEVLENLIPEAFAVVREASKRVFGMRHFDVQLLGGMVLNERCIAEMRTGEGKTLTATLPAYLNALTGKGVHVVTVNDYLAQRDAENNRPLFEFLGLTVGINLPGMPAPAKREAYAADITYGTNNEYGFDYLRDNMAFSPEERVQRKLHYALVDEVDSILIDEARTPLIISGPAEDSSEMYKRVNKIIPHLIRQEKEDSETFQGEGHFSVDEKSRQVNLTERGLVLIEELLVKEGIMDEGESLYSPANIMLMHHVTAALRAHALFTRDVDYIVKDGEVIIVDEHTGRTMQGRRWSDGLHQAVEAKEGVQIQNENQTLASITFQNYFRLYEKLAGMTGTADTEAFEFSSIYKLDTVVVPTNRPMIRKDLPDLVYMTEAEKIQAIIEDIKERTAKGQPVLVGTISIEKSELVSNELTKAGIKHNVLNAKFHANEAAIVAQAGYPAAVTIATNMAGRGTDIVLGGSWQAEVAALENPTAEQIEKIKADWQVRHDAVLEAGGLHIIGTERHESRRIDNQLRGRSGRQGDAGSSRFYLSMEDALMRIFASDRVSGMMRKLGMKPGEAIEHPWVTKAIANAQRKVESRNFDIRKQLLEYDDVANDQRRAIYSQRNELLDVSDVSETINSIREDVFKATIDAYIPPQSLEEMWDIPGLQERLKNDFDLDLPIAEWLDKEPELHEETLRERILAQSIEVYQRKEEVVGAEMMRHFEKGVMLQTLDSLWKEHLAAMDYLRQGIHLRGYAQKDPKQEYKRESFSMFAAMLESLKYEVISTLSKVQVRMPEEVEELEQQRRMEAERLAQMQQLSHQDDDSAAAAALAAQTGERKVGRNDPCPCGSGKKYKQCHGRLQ
Compound,Percent Effect [1],Percent Effect [2],Percent Effect [3],Percent Effect (Trypanosoma cruzi),Percent Effect [4],Percent Effect [5],Percent Effect (Homo sapiens),Percent Effect [6],Percent Effect [7],Percent Effect [8]
CN(C)CCOCC1CN(Cc2ccsc2)Cc2ccnn2C1 (stereo not given),-2.84%,-1.3%,1.33%,-3.41%,-1.62%,2.21%,-1.71%,1.58%,2.56%,0.0554%
CCC1c2ccsc2CCN1C(=O)NCCNc1ncccn1 (stereo not given),0.216%,15.4%,-5.88%,6.29%,6.15%,9.3%,10%,6.22%,22.9%,-7.01%
Cc1c(F)cc(C(=O)O)cc1S(=O)(=O)Nc1cccc(C(F)F)c1,-2.31%,-2.56%,2.65%,1.03%,0.41%,6.23%,11.6%,-1.44%,-3.61%,-0.222%
Cc1cnn(CC2CN(CC(=O)N3CCc4ccccc43)CCO2)c1 (stereo not given),-4.43%,8%,4.38%,-0.803%,3.55%,3.48%,6.22%,4.74%,-5.13%,-9.1%
Cc1cnc(C(=O)N2CCCCC2c2[nH]ncc2S(C)(=O)=O)cn1 (stereo not given),-1.18%,4%,4.14%,-0.986%,-1.77%,4.93%,-6.39%,6.35%,12.5%,-18.4%
CCn1c(CN2CCCC2)nnc1C1CCN(Cc2ccc(C)o2)CC1,-1.86%,0%,4.03%,6.89%,13.6%,13.9%,2.8%,6.92%,19.5%,-6.17%
CC(C)c1nccn1-c1cccc(C2CCCN2S(=O)(=O)N(C)C)n1 (stereo not given),1.33%,-17.3%,-5.7%,-2.76%,-1.77%,14.8%,39.9%,4.23%,10%,-18%
COCC(=O)N1CC[C@@H](O)[C@@H]1Cc1ccccc1,-2.38%,3.9%,-3.29%,1.27%,-4.45%,6.27%,-19.5%,-5.79%,0%,-0.374%
COC1CC2(CCN(Cc3ccc4c(c3)OCO4)CC2)C1,-2.7%,24.7%,-4%,-2.63%,1.83%,10%,-11.4%,6.76%,12.5%,-8.26%
C[C@@H]1C(=O)NC[C@H]2CN(CCc3ccccc3)C[C@H]21,-0.103%,16.9%,0.474%,1.5%,2.74%,11.4%,2.51%,11.6%,20%,-8.42%
CN(C)CCN1CCCC12CCN(C(=O)c1cccn1C)CC2,-4.21%,-1.3%,2.81%,2.04%,-2.02%,0.618%,-20.1%,-0.526%,-2.56%,4.29%

# From ChEMBL document CHEMBL3988442, “University of Dundee, Small-Polar-MMV Screening Library” (2021)
